From PubChem BioAssay (Tox21)
Records with an inconclusive call do not appear. Calls of active or inactive are those of the source. Unless noted, calls follow the shape of the full dose curve.

Key:
[1] = Nuclear factor erythroid 2-related factor 2/antioxidant responsive element (Nrf2/ARE) small molecule agonists: qHTS cell viability counter screen in human keratinocytes (AID 1919968; active = well fitted curve in the direction sought with a large enough effect in the repeat runs; an effect the other way counts as inactive or inconclusive; also: nearly all actives have a fitted effect of over 55% in size)
Procedure, shortened: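 In human HaCaT keratinocytes stably expressing an ARE-driven luciferase, compound exposure lasted 23 h at 37 C under 5% CO2. Viable cells are quantified with a protease-based fluorogenic reagent (CellTiter-Fluor) read 1 h after addition.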

[2] = Nuclear factor erythroid 2-related factor 2/antioxidant responsive element (Nrf2/ARE) small molecule agonists: luciferase reporter gene qHTS assay in human keratinocytes (AID 1919969); also: nearly all actives have a fitted effect of over 35% in size
[3] = target: Gonadotropin-releasing hormone receptor (Homo sapiens) (UniProt P30968); experiment: Human gonadotropin-releasing hormone receptor (GnRHR) small molecule agonists, calcium flux assay in GnRHR-HEK293 cells (AID 1920063); also: nearly all actives have a fitted effect of over 35% in size
Procedure, shortened: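 Intracellular calcium rise is the read-out: engineered human GnRHR HEK293 cells, dye-loaded, are exposed to DMSO-dissolved compounds and fluorescence at Ex/Em 480/540 is tracked for 3 min.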

[4] = target: KiSS-1 receptor (Homo sapiens) (UniProt Q969F8); experiment: Human kisspeptin (KISS1R) small molecule agonists, calcium flux assay in KISS1R-HEK293 cells (AID 1920064; active = well fitted curve in the direction sought with a large enough effect in the repeat runs; an effect the other way counts as inactive or inconclusive)
Procedure, shortened: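 Concentration-response testing used 15 concentrations in triplicate on human KISS1R-expressing HEK293 cells. Calcium-dependent fluorescence (Ex/Em 480/540) was followed kinetically for 3 min after compound transfer.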

[5] = G protein-coupled receptor (GPCR) small molecule agonists, calcium flux assay: HEK293 wild type cell line counter screen (AID 1920065)
Procedure, shortened: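 Fluorescence intensity signals activation. After overnight (18 h) culture and a 1 h calcium dye load at 37 C, compounds are added by pin tool and the plate read at 480/540 nm for 3 min in 1 s steps.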

[6] = p53 small molecule agonists, cell-based qHTS assay with human liver microsomes (AID 1963577)
Procedure, shortened: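 Cells carrying a p53-responsive bla reporter were rested 5 h (37 C, 5% CO2) before compound transfer. Human liver microsomes plus NADPH, 0.5 mg/mL final apiece, supplied metabolism during the 16 h 37 C exposure.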

[7] = p53 small molecule agonists, cell-based qHTS assay with human liver microsomes: qHTS cell viability counter screen (AID 1963579); also: nearly all actives have a fitted effect of over 45% in size
Procedure, shortened: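 Seed p53RE-bla cells at 4,000 per well; incubate 5 h at 37 C; add compound, human liver microsomes and NADPH; incubate 16 h at 37 C; add CellTiter-Glo; after 30 min at room temperature, read luminescence.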

[8] = p53 small molecule agonists, cell-based qHTS assay with rat liver microsomes: qHTS cell viability counter screen (AID 1963580); also: nearly all actives have a fitted effect of over 45% in size
Procedure, shortened: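 Luminescent ATP readout (CellTiter-Glo, 30 min at room temperature) reports viability of p53RE-bla HCT-116 cells after 16 h at 37 C with test compounds under metabolic activation by rat liver microsomes and NADPH at 0.5 mg/mL final each.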

[9] = target: 5-hydroxytryptamine receptor 2A (Homo sapiens) (UniProt P28223); experiment: 5-hydroxytryptamine receptor 2A (HTR2A) small molecule antagonists, cell-based qHTS assay (AID 1963586); also: nearly all actives have a fitted effect of over 45% in size
Procedure, shortened: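 CHO cells stably expressing human HTR2A were plated for 18 h at 37 C, then loaded with calcium dye for 1 h. Compounds were preincubated 5 min at room temperature before DOI (4 nM solution) was added. Kinetic fluorescence was read for 3 min.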

[10] = target: 5-hydroxytryptamine receptor 2A (Homo sapiens) (UniProt P28223); experiment: 5-hydroxytryptamine receptor 2A (HTR2A) small molecule agonists, cell-based qHTS assay (AID 1963587); also: nearly all actives have a fitted effect of over 30% in size
Procedure, shortened: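 HTR2A-CHO cells, plated 18 h at 37 C/5% CO2, dye-loaded 1 h at 37 C; compounds in DMSO added by pin tool (agonist mode). Intracellular calcium flux read as kinetic fluorescence on FDSS over 2 min at 1 s intervals.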

[11] = target: Muscarinic acetylcholine receptor M1 (Homo sapiens) (UniProt P11229); experiment: Cholinergic receptor muscarinic 1 (CHRM1) small molecule antagonists, cell-based qHTS assay (AID 1963588); also: nearly all actives have a fitted effect of over 40% in size
Procedure, shortened: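 Compounds were tested at 15 concentrations in three independent runs. Dye-loaded CHRM1-CHO cells were exposed 5 min at room temperature before stimulation by acetylcholine added at 50nM. Intracellular calcium was read kinetically on FDSS for 3 min.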

[12] = target: Muscarinic acetylcholine receptor M1 (Homo sapiens) (UniProt P11229); experiment: Cholinergic receptor muscarinic 1 (CHRM1) small molecule agonists, cell-based qHTS assay (AID 1963589); also: nearly all actives have a fitted effect of over 35% in size
Procedure, shortened: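 Fluorescent calcium dye reports M1 activation in stably transfected CHO cells. Compounds, 15 concentrations, added after 1 h dye loading at 37 C; kinetic reading at 1 sec intervals.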

[13] = cAMP Responsive Elements (CRE) small molecule agonists, cell-based qHTS assay (AID 1963590)
Procedure, shortened: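 Compound exposure lasted 3 h at 37 C/5% CO2 in CRE-bla HEK 293T cells grown in assay medium with 10% dialyzed FBS and 25 mM HEPES. Reporter signal came from LiveBLAzer B/G FRET substrate, 2 h, room temperature.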

[14] = cAMP Responsive Elements (CRE) small molecule antagonists, cell-based qHTS assay (AID 1963591; active = well fitted inhibition curve with a large enough effect in the signal ratio in the repeat runs, not every such curve was filed as active; the % refers to the signal ratio)
Procedure, shortened: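 Stimulation used NKH477 at a final 0.25 uM for 3 h in compound-treated CRE-bla HEK293T cells, seeded 18 h beforehand. Reporter activity was measured with LiveBLAzer B/G FRET substrate after 2 h at room temperature.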

[15] = target: Beta-2 adrenergic receptor (Homo sapiens) (UniProt P07550); experiment: Adrenergic beta2 receptor (ADRB2) small molecule antagonists, cell-based qHTS assay (AID 1963592); also: series mostly up to about 92 µM; nearly all actives have a fitted effect of over 50% in size
Procedure, shortened: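 Assay format: CHO-ADRB2 cells, 18-20hr seeding at 37C/5% CO2, then compound plus 1nM isoproterenol agonist mix for 0.5hr RT. Homogeneous time-resolved fluorescence cAMP detection after 1hr, expressed as 665/615 nm ratio.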

[16] = target: D(2) dopamine receptor (Homo sapiens) (UniProt P14416); experiment: Dopamine D2 receptor (DRD2) small molecule agonists, cell-based qHTS assay (AID 1963594); also: nearly all actives have a fitted effect of over 35% in size
Procedure, shortened: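 HEK293 cells stably expressing DRD2 were cultured 24 h at 37 C, then given Ro20-1724 (0.1 mM final) and compounds for 10 min at room temperature. NKH477 (200nM) was then added for 30 min. cAMP was read by HTRF.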

[17] = target: D(2) dopamine receptor (Homo sapiens) (UniProt P14416); experiment: Dopamine D2 receptor (DRD2) small molecule antagonists, cell-based qHTS assay (AID 1963595; active = well fitted inhibition curve with a large enough effect in the signal ratio in the repeat runs, with a control signal flat; the % refers to the signal ratio)
Procedure, shortened: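 Antagonist mode in DRD2-HEK293 cells: after compound addition with 0.1 mM Ro20-1724, cells received quinpirole (12 nM) and NKH477 (200 nM) for 30 min at room temperature; HTRF cAMP read after 1 h detection.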

[18] = p53 small molecule agonists, cell-based qHTS assay (AID 1963582; active = well fitted activation curve with a large enough effect in the signal ratio in the repeat runs, not every such curve was filed as active; the % refers to the signal ratio)
Procedure, shortened: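 After plating, p53RE-bla cells sat 5 h in the incubator; compounds or DMSO vehicle were pinned in; a 16 h incubation at 37 C followed; FRET substrate was added and, 2 h later at RT, fluorescence was measured.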

[19] = p53 small molecule agonists, cell-based qHTS assay: qHTS cell viability counter screen (AID 1963581); also: nearly all actives have a fitted effect of over 45% in size
Procedure, shortened: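 Luminescence from CellTiter-Glo, reflecting ATP content, serves as the cytotoxicity measure; it is taken after the 2 h reporter substrate step in HCT-116 p53RE-bla cells dosed for 16 h at 37 C.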

[20] = p53 small molecule agonists, cell-based qHTS assay with rat liver microsomes (AID 1963578)
Procedure, shortened: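 Fluorescence from a beta-lactamase reporter under a p53 response element was measured after cells had been incubated 16 h at 37 C with test compound and rat liver microsomes plus NADPH (0.5 mg/mL final each).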

Measured: Potency

Gonadotropin-releasing hormone receptor (Homo sapiens), sequence (P30968 whole entry, looked up): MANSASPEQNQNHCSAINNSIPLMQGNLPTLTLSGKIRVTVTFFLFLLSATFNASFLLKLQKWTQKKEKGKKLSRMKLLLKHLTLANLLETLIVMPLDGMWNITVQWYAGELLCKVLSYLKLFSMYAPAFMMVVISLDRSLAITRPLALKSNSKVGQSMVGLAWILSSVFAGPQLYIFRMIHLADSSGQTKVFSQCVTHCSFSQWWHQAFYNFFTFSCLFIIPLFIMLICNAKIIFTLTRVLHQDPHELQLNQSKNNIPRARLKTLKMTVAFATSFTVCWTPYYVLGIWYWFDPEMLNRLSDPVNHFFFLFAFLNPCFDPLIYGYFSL
Muscarinic acetylcholine receptor M1 (Homo sapiens), sequence (P11229 whole entry, looked up): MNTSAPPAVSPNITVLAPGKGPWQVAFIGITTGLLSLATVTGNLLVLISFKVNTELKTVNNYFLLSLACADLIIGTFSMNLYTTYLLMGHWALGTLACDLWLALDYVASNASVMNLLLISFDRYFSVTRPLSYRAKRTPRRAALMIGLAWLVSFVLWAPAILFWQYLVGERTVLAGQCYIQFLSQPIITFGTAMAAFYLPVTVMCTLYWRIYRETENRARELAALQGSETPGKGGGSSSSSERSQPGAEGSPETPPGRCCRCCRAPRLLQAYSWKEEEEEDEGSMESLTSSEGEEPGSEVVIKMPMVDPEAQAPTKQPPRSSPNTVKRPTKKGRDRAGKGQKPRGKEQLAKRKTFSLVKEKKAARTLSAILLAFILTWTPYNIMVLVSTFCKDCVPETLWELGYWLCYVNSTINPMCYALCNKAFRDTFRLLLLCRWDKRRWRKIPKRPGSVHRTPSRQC
Beta-2 adrenergic receptor (Homo sapiens), sequence (P07550 whole entry, looked up): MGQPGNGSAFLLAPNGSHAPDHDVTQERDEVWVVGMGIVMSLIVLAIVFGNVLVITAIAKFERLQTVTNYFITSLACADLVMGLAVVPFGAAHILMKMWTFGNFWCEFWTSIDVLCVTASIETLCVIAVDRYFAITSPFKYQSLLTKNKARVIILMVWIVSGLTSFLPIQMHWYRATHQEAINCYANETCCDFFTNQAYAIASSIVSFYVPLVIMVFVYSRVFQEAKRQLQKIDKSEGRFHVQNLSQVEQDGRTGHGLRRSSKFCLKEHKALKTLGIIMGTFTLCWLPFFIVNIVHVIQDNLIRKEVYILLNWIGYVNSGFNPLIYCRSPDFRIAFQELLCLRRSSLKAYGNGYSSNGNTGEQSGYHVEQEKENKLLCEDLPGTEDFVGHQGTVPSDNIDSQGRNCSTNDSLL
5-hydroxytryptamine receptor 2A (Homo sapiens), sequence (P28223 whole entry, looked up): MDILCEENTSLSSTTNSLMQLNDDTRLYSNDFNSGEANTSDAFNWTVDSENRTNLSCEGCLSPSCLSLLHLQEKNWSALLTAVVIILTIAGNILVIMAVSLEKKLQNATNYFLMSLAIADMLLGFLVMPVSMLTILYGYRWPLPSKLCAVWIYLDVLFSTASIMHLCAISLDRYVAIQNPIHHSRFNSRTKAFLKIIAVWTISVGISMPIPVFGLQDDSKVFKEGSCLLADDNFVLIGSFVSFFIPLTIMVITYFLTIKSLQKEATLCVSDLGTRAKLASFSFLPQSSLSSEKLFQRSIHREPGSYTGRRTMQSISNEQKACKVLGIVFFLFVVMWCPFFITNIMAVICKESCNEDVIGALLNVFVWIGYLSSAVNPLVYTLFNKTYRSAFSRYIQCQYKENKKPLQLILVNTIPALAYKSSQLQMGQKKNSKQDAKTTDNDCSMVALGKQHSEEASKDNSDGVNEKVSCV
KiSS-1 receptor (Homo sapiens), sequence (Q969F8 whole entry, looked up): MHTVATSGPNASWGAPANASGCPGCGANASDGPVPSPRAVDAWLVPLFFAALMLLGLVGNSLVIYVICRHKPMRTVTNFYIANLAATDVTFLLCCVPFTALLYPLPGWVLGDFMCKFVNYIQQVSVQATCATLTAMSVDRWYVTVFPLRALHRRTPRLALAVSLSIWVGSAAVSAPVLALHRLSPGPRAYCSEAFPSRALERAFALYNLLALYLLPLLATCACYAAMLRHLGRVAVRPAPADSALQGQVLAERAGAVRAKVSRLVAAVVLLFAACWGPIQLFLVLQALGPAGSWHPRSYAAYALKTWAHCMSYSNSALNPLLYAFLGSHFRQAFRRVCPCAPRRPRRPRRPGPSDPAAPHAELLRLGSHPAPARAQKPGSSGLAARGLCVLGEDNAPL
D(2) dopamine receptor (Homo sapiens), sequence (P14416 whole entry, looked up): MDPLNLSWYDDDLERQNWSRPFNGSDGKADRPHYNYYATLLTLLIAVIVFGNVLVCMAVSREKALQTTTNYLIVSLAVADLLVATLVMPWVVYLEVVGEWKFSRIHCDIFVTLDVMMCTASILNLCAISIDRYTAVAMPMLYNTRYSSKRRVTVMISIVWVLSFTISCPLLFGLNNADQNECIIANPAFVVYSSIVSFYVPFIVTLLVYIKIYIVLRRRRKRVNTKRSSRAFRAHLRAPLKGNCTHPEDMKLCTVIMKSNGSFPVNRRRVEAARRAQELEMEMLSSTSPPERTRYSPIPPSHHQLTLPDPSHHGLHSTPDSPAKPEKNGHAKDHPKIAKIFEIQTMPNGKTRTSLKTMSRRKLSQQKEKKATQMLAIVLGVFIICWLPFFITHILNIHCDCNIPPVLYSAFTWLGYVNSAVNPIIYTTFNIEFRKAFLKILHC

COc1ccc(OC)c(C=O)c1
inactive: [1] | [2] | [3] | [4] | [5] | [6] | [7] | [8] | [9] | [10] | [11] | [12] | [13] | [14] | [15] | [16] | [17]

FC(F)OC(F)(F)C(F)Cl (configuration not stated)
inactive: [1] | [2] | [3] | [4] | [5] | [6] | [7] | [8] | [18] | [9] | [10] | [12] | [13] | [14] | [15] | [16] | [17]

CC(C)C(=O)Cl
inactive: [1] | [2] | [3] | [4] | [5] | [6] | [7] | [8] | [18] | [9] | [10] | [11] | [12] | [13] | [14] | [15] | [16] | [17]

CC#C[C@]1(O)CC[C@H]2[C@@H]3C[C@H](C)C4=CC(=O)CC[C@]4(C)[C@H]3CC[C@@]21C
inactive: [1] | [2] | [3] | [4] | [5] | [6] | [7] | [8] | [19] | [18] | [10] | [11] | [12] | [15] | [16] | [17]

COc1ccc(C(=O)c2c(C)n(CCN3CCOCC3)c3ccccc23)cc1
inactive: [1] | [2] | [3] | [4] | [5] | [6] | [20] | [9] | [10] | [11] | [12] | [17]

CCO/N=C(\CC)C1=C(O)CC(c2c(C)cc(C)cc2C)CC1=O (configuration not stated)
inactive: [1] | [2] | [3] | [4] | [5] | [6] | [20] | [9] | [10] | [12] | [15]

CCCCC(=O)Cl
inactive: [1] | [2] | [3] | [4] | [5] | [6] | [20] | [8] | [18] | [9] | [11] | [12] | [13] | [14] | [15] | [17]
